Assay outcomes as filed in PubChem BioAssay.
PLK1 PBD inh – inhibitors of human Plk1 polo box domain binding; inhibition, %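 (tested at about 20 µM)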; Plk1 PBD phosphopeptide binding, fluorescence polarization; hit rate 0.13% among 97,000; P53350; in the data active means inhibition above about 34%, passing the limit was not always enough
PLK1 inh – PLK1 (human) kinase inhibition | recombinant PLK1 kinase, TR-FRET peptide phosphorylation | AID 619 | hit rate 0.53% among 97,000 | inhibition, % at 10 µM | P53350;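 active means inhibition of 50% or more in the single-concentration screen; inactive means inhibition below 50%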
CYP2C19 act – increases human CYP2C19 enzyme activity; 96,000 tested, under 10 active; recombinant CYP2C19, luciferin-H EGE luminescence; active compounds read high; 0 = fully inhibited enzyme, 1 = untreated enzyme; P33261; activation factor at 5 µM;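 active means activation factor of at least 2 at 5 µM in the primary screen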
Target sequence (P33261 whole entry, looked up): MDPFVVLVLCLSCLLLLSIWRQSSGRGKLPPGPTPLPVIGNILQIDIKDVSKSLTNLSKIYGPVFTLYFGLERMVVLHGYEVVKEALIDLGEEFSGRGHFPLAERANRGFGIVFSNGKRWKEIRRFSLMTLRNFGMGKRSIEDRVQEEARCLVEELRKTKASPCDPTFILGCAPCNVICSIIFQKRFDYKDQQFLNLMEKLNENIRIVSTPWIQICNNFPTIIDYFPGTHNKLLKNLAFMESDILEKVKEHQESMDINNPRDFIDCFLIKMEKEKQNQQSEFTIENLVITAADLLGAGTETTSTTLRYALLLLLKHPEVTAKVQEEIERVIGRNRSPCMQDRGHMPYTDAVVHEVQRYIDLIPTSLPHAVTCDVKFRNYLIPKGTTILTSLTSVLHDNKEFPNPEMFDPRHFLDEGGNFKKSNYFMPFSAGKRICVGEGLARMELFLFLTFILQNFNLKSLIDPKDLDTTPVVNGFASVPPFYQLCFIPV
CYP2C9 act – increases human cytochrome P450 2C9 activity | P11712 | recombinant CYP2C9, luciferin-H conversion, luminescence; active compounds read high; factor 1 = untreated enzyme, 0 = blocked | activation factor at 5 µM | hit rate 1.4% among 96,000 | AID 1024;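 active means activation factor of 2 or more for CYP2C9 at a 5 µM dose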
CYP2C19 inh – inhibitors of human CYP2C19. P33261. CYP2C19 Supersomes, luciferin-H EGE luminescence, 30 min. inhibition, % at 5 µM. hit rate 21% among 96,000;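 active means CYP2C19 inhibition above a set limit at 5 µM in the primary screen, cut at about 50% in these data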
CYP2C9 inh – inhibitors of human CYP2C9; CYP2C9 Supersomes, luciferin-H conversion, luminescence; inhibition, % at 5 µM; hit rate 20% among 96,000;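 active means blocking of liver enzyme CYP2C9 beyond about 50% at 5 µM, limit read from the data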
A number is an active result; - = inactive; . = not tested or not shown; ! = not active in a repeat. This is a sample that favours compounds with a hit; in the whole collection about 28% have one here.

SMILES	PLK1 PBD inh	PLK1 inh	CYP2C19 act	CYP2C9 act	CYP2C19 inh	CYP2C9 inh
O=C(COC(=O)c1ccc(S(=O)(=O)Nc2ccccc2)cc1)NCCN1C(=O)CSC1=O	-	-	-	-	62	81
Cc1cccc(N(C(=O)CNC(=O)c2ccco2)C(C(=O)NC2CCCC2)c2ccncc2)c1 (stereo not given)	-	-	.	.	.	.
COc1ccccc1CNC(=O)COc1ccccc1OC	-	-	-	3.4	97	-
COc1cc(NC(=O)Cn2c(C)cc3ccccc3c2=O)cc(OC)c1OC	-	-	-	-	-	-
COc1ccc(Cl)cc1NC(=O)C(=O)NC1CCCCCC1	-	-	-	-	-	-
CC1=C(C(=O)OCC2CCCO2)C(c2ccc(C)o2)C2=C(CC(c3ccc(F)cc3)CC2=O)N1 (stereo not given)	-	-	-	-	-	-
CCCNS(=O)(=O)c1ccc(CCC(=O)N2CCC(C)CC2)cc1	-	-	-	-	82	52
N#C/C(=C(/O)C(Cl)c1ccccc1)c1nc2ccccc2s1 (stereo not given)	-	-	-	-	58	77
Cc1ccc2c(c1)C(O)(c1c(C)[nH]c3ccccc13)C(=O)N2 (stereo not given)	-	-	-	-	98	60
CCOC(=O)C1=C(C)NC(C)=C(C(=O)OCC)C1c1cc2ccc(C)cc2[nH]c1=O	-	-	-	-	-	53.5
Cc1ccc(-c2csc3n[nH]c(=S)n23)cc1	-	-	-	-	-	-
CSc1nc2nc3c(c(=O)n2[nH]1)CCCC3	-	-	-	-	-	-
CCCCCC(=O)NC(NC(=S)Nc1ccc(S(N)(=O)=O)cc1)C(Cl)(Cl)Cl (stereo not given)	-	-	-	-	60	93
CCN1C(=O)/C(=C2\C=Cc3ccccc3N2CC)SC1=S	-	-	-	-	54.6	-
COc1cc(S(=O)(=O)Nc2ccccn2)ccc1F	-	-	-	2.1	-	-
COC(=O)c1[nH]c2cccc(Cl)c2c1NC(=O)CN(C)C1CCCCC1	-	-	-	-	-	63
Cc1ccc(CC(=O)N2CCOCC2)cc1	-	-	-	-	-	-
Cc1nn(-c2ccccc2)c(C)c1/C=N\N1CCN(c2ccc(Cl)cc2)CC1	-	-	-	-	-	-
Cc1ccc(S(=O)(=O)N2CCCC2C(=O)Nn2cnnc2)cc1 (stereo not given)	-	-	-	-	-	-
Cc1cc(NC(=O)CSc2nnc(-c3ccoc3C)n2N)no1	-	-	-	-	-	-
Cc1cc(C)nc(NN2C(=O)/C(=C/c3ccc(O)cc3)SC2=S)n1	-	-	-	3.2	-	-
CCOC(=O)c1cc2sccc2n1Cc1ccccc1	-	-	-	-	-	-
O=C(CSCc1ccccc1)N1CCN(c2ccc(F)cc2)CC1	-	-	-	-	-	-
CCOc1ccc(S(=O)(=O)n2nnc3ccccc32)cc1C(C)C	-	-	-	-	-	-
Cc1ccc(S(=O)(=O)NC2(C(=O)O)CCCCC2)cc1	-	-	-	-	-	57
SMILES	PLK1 PBD inh	PLK1 inh	CYP2C19 act	CYP2C9 act	CYP2C19 inh	CYP2C9 inh
O=C(CCN1C(=O)COc2ccccc21)NCc1cccnc1	-	-	.	.	.	.
CCc1ccccc1NC(=O)N[C@@H](C)C(=O)OC	-	-	-	-	-	-
Cn1ncc(C#N)c1/N=C/N1CCOCC1	-	-	-	-	-	-
C=COC(=O)CSc1nc(-c2cccs2)ccc1C#N	-	-	-	-	-	-
COc1ccnc(NCc2cccnc2)c1C#N	-	-	-	-	-	-
COc1ccc(NC(=O)C2=C(C)Nc3ncnn3C2c2ccccc2C(F)(F)F)c(OC)c1 (stereo not given)	-	-	-	-	-	-
CN(CC(=O)O)S(=O)(=O)c1cc(Cl)ccc1Cl	-	-	-	-	-	-
O=C(CN1CCOCC1)NCCC12CC3CC(CC(C3)C1)C2	-	-	-	-	54	-
CC(C)C(O)(C#CCN1CCCC1)c1ccccc1 (stereo not given)	-	-	-	-	50	-
CCCNC(=O)CC1C(=O)N(Cc2ccccc2)C(C)c2nc3ccccc3n21 (stereo not given)	-	-	-	-	67	-
O=C(Cn1cc2c(n1)CCCC2)N1CCCc2ccccc21	.	.	-	-	-	-
CCc1nc2ccc(C)cc2c(C(=O)Oc2cccc3cccnc23)c1C	-	-	-	-	-	51
Cc1ccc2cc3cc(C(=O)NCCCN4CCc5ccccc5C4)oc3nc2c1	-	-	-	-	64	-
O=C(NCCCN1CCC(Cc2ccccc2)CC1)C1CC(=O)N(C2CCCCCC2)C1 (stereo not given)	-	-	-	-	-	-
Cc1ccc(-n2nc(C)cc2NC(=O)c2ccc(C)s2)cc1	-	-	-	-	76	-
Cn1nc(C(=O)NCc2cccnc2)c2ccccc2c1=O	-	-	-	-	78	60
Clc1cccc(-c2cc3nc4c(c(N5CCNCC5)n3n2)CCCC4)c1	-	-	.	.	.	.
Cc1ccc(S(=O)(=O)Nc2cc(C)c(O)c(S(=O)(=O)c3ccc(C)cc3)c2)cc1	-	-	-	-	-	77
COc1cccc(SCc2noc(C(=O)NC(C)C)c2C(=O)O)c1	-	-	-	-	-	61
COc1cccc(OC)c1C(=O)NNC(=O)c1cccc(COc2ccc3c(c2)CCC3)c1	-	-	-	-	57	-
C=CCn1c(SCC(=O)N2CCOCC2)nc2sc3c(c2c1=O)CCCC3	-	-	-	-	71.2	80.1
CCOC(=O)C(NS(=O)(=O)c1ccc(Br)cc1)C(C)C (stereo not given)	-	-	-	-	88.6	-
N#C/C(=N\Nc1ccc(Cl)cc1)C(=O)c1ccccc1	-	-	-	-	69	-
COC(=O)CCC(NC(=O)OCc1ccccc1)C(=O)NC(CC(C)C)C(=O)OC (stereo not given)	-	-	-	-	-	68
CS(=O)(=O)N(CC(=O)Nc1cc(Cl)ccc1Cl)c1ccccc1Cl	-	-	-	-	96	77
SMILES	PLK1 PBD inh	PLK1 inh	CYP2C19 act	CYP2C9 act	CYP2C19 inh	CYP2C9 inh
Cc1nc(-c2ccccc2)sc1C(=O)CSc1ccc(Cl)cc1	-	-	-	-	-	76.9
Cc1nc(CS(=O)(=O)c2ccccc2)cc(Sc2ccc(Cl)cc2Cl)n1	-	-	-	-	-	50.3
Cc1cc(C)nc(-n2nc(C)cc2NC(=O)c2cccc(S(=O)(=O)N3CCOCC3)c2)n1	-	-	-	-	-	-
Cc1c(NC(=O)OCCSc2nc(N(C)C)nc(N(C)C)n2)sc(=S)n1C	-	-	-	-	-	-
COc1ccc(C(CNC(=O)c2cccc(Br)c2)N2CCCC2)cc1 (stereo not given)	-	-	-	-	-	-
Cc1ccc(N2CC(c3nc4ccccc4n3C)CC2=O)cc1C (stereo not given)	-	-	-	-	-	-
